# In ChEMBL document CHEMBL1961873, “Compounds: GSK PKIS; Assays: Nanosyn kinase panel” (2012):
# Key:
# [1] = target: 5'-AMP-activated protein kinase catalytic subunit alpha-2 (Homo sapiens) (UniProt P54646); conditions: at 1 µM
# [2] = target: T1, NUAK family SNF1-like kinase 1 (Homo sapiens) (UniProt O60285); conditions: at 0.1 µM
# T1 sequence (whole entry): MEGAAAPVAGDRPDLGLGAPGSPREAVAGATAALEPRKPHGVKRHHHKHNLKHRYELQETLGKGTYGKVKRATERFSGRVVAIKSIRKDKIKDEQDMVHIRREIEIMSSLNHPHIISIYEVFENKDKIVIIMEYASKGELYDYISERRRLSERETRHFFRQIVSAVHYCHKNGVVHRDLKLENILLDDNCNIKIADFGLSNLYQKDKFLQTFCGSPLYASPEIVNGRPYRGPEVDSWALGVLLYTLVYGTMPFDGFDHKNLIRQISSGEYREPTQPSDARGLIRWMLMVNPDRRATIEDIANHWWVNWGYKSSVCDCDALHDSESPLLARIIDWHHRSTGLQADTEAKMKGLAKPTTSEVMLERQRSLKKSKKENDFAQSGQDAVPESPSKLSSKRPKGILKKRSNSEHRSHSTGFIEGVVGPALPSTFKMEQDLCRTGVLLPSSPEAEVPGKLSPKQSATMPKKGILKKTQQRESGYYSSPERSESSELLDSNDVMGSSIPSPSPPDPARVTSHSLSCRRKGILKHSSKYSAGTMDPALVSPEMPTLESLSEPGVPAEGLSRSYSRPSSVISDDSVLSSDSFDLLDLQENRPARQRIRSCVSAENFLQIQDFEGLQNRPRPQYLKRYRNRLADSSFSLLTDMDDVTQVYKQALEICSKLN
# [3] = target: T1, NUAK family SNF1-like kinase 1 (Homo sapiens); conditions: at 1 µM
# [4] = target: T2, Serine/threonine-protein kinase BRSK1 (Homo sapiens) (UniProt Q8TDC3); conditions: at 0.1 µM
# T2 sequence (whole entry): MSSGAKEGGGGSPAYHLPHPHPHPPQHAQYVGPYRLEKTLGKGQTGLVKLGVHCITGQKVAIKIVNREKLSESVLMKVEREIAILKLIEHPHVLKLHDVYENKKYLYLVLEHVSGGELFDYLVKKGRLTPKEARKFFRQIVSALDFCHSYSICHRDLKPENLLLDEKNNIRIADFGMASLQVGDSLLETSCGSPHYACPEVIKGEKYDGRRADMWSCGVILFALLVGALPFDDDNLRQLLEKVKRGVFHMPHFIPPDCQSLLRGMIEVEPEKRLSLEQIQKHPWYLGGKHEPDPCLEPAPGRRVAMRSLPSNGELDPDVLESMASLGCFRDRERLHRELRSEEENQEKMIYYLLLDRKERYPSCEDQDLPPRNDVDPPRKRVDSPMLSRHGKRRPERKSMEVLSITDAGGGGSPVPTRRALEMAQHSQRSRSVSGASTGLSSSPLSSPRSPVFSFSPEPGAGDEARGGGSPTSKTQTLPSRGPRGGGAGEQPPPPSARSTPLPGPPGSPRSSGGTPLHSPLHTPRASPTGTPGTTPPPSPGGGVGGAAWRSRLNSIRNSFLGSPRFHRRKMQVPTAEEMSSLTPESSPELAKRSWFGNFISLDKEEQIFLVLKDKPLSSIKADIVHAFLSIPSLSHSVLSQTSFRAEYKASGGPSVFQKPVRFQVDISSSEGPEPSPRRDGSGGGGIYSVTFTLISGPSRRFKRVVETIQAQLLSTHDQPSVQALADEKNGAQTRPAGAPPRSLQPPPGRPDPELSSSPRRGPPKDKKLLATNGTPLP
# [5] = target: T2, Serine/threonine-protein kinase BRSK1 (Homo sapiens); conditions: at 1 µM
# [6] = target: T3, Serine/threonine-protein kinase BRSK2 (Homo sapiens) (UniProt Q8IWQ3); conditions: at 0.1 µM
# T3 sequence (whole entry): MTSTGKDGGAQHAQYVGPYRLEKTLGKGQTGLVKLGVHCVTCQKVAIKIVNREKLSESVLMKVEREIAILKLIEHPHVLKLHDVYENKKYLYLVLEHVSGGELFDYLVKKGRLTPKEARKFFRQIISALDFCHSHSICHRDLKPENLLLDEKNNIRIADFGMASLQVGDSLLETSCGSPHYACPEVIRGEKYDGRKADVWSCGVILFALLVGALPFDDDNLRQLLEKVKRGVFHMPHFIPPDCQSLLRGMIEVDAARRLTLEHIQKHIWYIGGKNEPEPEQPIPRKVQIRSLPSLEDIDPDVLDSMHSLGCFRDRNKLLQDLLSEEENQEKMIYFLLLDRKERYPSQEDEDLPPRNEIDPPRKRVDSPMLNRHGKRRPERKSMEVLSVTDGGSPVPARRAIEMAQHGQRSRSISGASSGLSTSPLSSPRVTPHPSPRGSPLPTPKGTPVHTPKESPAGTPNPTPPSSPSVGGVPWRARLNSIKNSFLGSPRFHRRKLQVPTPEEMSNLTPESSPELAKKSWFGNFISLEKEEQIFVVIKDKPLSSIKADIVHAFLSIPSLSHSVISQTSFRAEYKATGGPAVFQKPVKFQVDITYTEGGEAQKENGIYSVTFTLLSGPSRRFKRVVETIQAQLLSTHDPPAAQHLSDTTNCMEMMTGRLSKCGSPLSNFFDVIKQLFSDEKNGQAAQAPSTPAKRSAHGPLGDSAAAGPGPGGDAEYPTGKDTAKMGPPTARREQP
# [7] = target: T3, Serine/threonine-protein kinase BRSK2 (Homo sapiens); conditions: at 1 µM
# [8] = target: Calcium/calmodulin-dependent protein kinase type 1D (Homo sapiens) (UniProt Q8IU85); conditions: at 0.1 µM
# Calcium/calmodulin-dependent protein kinase type 1D (Homo sapiens), sequence (Q8IU85 whole entry, looked up): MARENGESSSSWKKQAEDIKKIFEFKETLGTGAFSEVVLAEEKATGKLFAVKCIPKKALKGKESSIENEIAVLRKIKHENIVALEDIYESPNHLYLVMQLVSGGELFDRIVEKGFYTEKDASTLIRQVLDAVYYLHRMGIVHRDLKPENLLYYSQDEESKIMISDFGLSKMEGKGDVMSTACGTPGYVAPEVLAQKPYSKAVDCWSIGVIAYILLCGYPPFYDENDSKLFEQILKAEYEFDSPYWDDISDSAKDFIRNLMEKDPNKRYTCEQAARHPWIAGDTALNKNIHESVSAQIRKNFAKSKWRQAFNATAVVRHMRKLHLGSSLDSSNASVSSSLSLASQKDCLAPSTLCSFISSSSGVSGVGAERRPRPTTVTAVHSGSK
# [9] = target: Calcium/calmodulin-dependent protein kinase type 1D (Homo sapiens) (UniProt Q8IU85); conditions: at 1 µM
# [10] = target: Calcium/calmodulin-dependent protein kinase type II subunit alpha (Homo sapiens) (UniProt Q9UQM7); conditions: at 0.1 µM
# Calcium/calmodulin-dependent protein kinase type II subunit alpha (Homo sapiens), sequence (Q9UQM7 whole entry): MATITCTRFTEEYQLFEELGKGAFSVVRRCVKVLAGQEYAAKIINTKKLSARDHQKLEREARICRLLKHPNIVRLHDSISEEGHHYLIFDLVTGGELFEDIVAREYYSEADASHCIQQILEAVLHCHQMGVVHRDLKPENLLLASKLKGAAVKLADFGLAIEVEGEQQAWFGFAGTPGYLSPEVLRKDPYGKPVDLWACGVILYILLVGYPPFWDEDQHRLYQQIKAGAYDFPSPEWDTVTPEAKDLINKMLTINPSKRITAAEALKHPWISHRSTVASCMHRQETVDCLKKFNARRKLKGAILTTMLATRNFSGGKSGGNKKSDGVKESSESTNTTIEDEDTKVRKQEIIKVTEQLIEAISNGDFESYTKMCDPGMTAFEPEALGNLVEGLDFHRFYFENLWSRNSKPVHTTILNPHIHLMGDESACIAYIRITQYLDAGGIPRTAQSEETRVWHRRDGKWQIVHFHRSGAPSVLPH
# [11] = target: Calcium/calmodulin-dependent protein kinase type II subunit alpha (Homo sapiens) (UniProt Q9UQM7); conditions: at 1 µM
# [12] = target: Calcium/calmodulin-dependent protein kinase type II subunit delta (Homo sapiens) (UniProt Q13557); conditions: at 0.1 µM
# Calcium/calmodulin-dependent protein kinase type II subunit delta (Homo sapiens), sequence (Q13557 whole entry): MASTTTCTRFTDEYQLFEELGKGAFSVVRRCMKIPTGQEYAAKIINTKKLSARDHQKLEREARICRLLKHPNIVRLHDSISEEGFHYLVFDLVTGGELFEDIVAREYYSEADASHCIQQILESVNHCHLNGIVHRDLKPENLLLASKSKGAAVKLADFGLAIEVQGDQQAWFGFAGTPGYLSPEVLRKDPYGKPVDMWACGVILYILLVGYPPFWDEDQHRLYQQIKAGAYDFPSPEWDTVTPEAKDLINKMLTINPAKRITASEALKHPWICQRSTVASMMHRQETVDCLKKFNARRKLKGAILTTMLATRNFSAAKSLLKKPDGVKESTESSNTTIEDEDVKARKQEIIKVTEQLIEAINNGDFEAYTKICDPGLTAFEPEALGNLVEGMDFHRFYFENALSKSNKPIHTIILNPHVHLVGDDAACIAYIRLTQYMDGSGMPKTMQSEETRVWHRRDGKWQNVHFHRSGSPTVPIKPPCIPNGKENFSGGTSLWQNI
# [13] = target: Calcium/calmodulin-dependent protein kinase type II subunit delta (Homo sapiens) (UniProt Q13557); conditions: at 1 µM
# [14] = target: T4, Calcium/calmodulin-dependent protein kinase type IV (Homo sapiens) (UniProt Q16566); conditions: at 0.1 µM
# T4 sequence (whole entry): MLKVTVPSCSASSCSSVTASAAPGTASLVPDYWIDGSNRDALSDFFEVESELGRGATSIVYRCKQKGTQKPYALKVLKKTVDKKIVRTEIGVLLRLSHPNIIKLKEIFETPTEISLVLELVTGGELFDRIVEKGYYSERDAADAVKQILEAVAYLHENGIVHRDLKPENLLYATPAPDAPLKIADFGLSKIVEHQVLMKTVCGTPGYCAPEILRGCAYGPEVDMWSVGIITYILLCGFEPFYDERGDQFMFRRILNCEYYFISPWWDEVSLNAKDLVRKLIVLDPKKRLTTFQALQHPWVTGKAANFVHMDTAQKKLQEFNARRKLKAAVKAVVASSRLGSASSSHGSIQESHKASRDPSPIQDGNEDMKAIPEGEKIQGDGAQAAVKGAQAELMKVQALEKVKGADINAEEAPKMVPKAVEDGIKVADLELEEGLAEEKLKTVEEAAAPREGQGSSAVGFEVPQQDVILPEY
# [15] = target: T4, Calcium/calmodulin-dependent protein kinase type IV (Homo sapiens); conditions: at 1 µM
# [16] = target: T5, Serine/threonine-protein kinase Chk1 (Homo sapiens) (UniProt O14757); conditions: at 0.1 µM
# T5 sequence (whole entry): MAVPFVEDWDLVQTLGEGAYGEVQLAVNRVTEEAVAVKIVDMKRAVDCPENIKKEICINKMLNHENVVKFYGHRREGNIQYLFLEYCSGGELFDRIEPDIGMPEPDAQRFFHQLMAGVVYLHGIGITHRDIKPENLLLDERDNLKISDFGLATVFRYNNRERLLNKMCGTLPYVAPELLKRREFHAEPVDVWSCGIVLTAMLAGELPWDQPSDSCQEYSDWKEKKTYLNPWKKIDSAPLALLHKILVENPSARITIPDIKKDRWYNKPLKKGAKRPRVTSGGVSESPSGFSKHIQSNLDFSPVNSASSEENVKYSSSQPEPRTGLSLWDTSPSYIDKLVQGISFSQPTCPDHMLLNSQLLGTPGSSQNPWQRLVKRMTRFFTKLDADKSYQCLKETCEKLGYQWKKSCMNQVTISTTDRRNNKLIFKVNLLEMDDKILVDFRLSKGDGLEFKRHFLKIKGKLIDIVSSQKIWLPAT
# [17] = target: T5, Serine/threonine-protein kinase Chk1 (Homo sapiens); conditions: at 1 µM
# [18] = target: Serine/threonine-protein kinase Chk2 (Homo sapiens) (UniProt O96017); conditions: at 0.1 µM
# Serine/threonine-protein kinase Chk2 (Homo sapiens), sequence (O96017 whole entry): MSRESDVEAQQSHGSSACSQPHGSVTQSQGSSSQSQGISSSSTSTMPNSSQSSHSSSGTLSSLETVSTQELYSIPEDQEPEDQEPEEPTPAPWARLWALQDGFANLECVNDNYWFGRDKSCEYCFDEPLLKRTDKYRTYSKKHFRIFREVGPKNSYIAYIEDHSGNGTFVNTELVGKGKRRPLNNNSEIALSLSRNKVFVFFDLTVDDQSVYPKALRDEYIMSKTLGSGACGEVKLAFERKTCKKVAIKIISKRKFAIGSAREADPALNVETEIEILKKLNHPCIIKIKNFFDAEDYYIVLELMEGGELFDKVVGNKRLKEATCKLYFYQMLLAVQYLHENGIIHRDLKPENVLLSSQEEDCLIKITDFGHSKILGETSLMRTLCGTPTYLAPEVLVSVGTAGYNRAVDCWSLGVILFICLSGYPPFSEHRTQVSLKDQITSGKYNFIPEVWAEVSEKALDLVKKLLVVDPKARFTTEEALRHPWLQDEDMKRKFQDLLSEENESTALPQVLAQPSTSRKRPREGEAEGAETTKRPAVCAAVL
# [19] = target: Serine/threonine-protein kinase Chk2 (Homo sapiens) (UniProt O96017); conditions: at 1 µM
# [20] = target: Death-associated protein kinase 1 (Homo sapiens) (UniProt P53355); conditions: at 0.1 µM;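 further: reported figure is the mean inhibition of DAPK1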
# Death-associated protein kinase 1 (Homo sapiens), sequence (P53355 whole entry, looked up): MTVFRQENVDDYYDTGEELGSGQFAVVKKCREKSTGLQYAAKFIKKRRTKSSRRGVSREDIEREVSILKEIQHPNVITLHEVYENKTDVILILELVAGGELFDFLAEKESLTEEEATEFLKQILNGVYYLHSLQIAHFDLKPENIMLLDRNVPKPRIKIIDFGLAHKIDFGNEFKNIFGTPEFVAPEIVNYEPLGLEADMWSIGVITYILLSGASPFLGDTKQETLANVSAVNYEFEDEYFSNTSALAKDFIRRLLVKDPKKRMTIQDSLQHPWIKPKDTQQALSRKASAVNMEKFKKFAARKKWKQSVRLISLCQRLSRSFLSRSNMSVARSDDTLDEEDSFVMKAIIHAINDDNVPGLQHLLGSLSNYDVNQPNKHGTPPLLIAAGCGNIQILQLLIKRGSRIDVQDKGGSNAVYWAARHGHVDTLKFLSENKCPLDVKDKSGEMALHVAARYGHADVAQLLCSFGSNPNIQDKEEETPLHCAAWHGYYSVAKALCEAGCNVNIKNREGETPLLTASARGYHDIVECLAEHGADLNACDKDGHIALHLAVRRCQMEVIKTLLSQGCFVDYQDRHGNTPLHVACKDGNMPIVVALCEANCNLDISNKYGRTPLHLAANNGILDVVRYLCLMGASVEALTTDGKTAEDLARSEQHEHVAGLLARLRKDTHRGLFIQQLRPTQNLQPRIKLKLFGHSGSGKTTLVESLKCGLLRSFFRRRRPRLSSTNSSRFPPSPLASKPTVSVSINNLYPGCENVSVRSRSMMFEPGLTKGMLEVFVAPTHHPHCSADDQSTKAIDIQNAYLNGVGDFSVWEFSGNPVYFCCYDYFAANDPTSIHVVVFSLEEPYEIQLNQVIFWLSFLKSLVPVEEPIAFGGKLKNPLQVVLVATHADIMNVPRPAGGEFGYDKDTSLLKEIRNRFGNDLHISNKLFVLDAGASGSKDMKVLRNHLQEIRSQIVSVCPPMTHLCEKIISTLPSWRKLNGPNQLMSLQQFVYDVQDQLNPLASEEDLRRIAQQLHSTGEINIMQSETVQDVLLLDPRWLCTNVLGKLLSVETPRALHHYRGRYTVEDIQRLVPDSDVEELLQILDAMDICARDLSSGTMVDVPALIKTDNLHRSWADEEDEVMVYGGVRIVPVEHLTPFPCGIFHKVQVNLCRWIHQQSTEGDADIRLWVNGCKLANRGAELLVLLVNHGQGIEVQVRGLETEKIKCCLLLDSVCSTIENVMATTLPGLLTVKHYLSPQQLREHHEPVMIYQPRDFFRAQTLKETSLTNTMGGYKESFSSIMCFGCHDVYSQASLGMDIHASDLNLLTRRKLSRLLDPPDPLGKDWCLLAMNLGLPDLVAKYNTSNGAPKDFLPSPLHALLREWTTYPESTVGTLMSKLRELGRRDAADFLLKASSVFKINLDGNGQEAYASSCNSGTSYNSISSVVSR
# 5'-AMP-activated protein kinase catalytic subunit alpha-2 (Homo sapiens), sequence (P54646 whole entry, looked up): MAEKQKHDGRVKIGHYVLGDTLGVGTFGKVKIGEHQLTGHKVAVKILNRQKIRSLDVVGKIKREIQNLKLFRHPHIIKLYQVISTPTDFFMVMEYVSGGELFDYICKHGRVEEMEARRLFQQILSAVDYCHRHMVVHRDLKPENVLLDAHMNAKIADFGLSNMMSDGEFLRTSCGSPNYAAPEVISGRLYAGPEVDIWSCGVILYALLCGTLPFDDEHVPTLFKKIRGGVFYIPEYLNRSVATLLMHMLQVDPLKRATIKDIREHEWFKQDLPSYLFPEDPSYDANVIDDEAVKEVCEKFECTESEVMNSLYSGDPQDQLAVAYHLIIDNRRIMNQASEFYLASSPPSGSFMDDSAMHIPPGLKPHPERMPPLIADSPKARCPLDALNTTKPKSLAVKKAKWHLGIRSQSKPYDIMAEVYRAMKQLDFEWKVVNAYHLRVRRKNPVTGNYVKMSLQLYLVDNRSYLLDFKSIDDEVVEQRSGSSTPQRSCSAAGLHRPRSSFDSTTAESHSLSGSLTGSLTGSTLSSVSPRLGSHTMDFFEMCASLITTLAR
Structure (SMILES),inhibition [1] [%],inhibition [2] [%],inhibition [3] [%],inhibition [4] [%],inhibition [5] [%],inhibition [6] [%],inhibition [7] [%],inhibition [8] [%],inhibition [9] [%],inhibition [10] [%],inhibition [11] [%],inhibition [12] [%],inhibition [13] [%],inhibition [14] [%],inhibition [15] [%],inhibition [16] [%],inhibition [17] [%],inhibition [18] [%],inhibition [19] [%],inhibition [20] [%]
CCN1CCC(CC(=O)Nc2n[nH]c3nc(-c4cccs4)c(Br)cc23)CC1,5.99,-2.53,9.14,3.39,21.7,2.29,18.5,-0.45,1.72,-4.08,-1.26,-1.29,7.67,0.29,-0.89,2.28,2.57,-3.64,-3.75,0.43
COc1cc2c(cc1Nc1nc(N3CCc4ccccc43)c3cc[nH]c3n1)N(C(=O)CN(C)C)CC2,3.8,4.37,-4.13,2.17,0.61,0.98,1.3,0.34,2.58,3.95,4.08,3.43,2.99,2.17,3.69,0.15,3.74,1.34,7.08,2.95
Cn1cc(C=C2C(=O)Nc3cccnc32)c2ccccc21,8.64,8.91,44.5,4.71,12.3,6.03,12.3,0.99,2.41,1.58,3.18,2.44,6.23,0.47,-0.07,0.66,7.2,2.65,15.6,2.44
COc1cc2ncn(-c3cc(OCc4ccccc4C(F)(F)F)c(C(N)=O)s3)c2cc1OC,6.24,21.7,65.5,6.7,41.1,14.8,52.4,-0.86,-1.9,2.39,-0.1,3.23,7.03,-2.38,-1.47,2.54,3.46,3.3,5.56,4.32
COc1cc2ncn(-c3cc(OCc4ccccc4Cl)c(C(N)=O)s3)c2cc1OC,3.59,14.3,58.6,7.81,40.6,12.4,48.6,0.78,3.64,-2.74,-0.06,0.36,2.88,0.78,0.41,-4.54,-4.25,-4.95,-0.53,-8.75
CCCN1CCC(Oc2cc(Nc3nc(Nc4cccc(F)c4C(N)=O)c4cc[nH]c4n3)c(OC)cc2Cl)CC1,6.28,7.21,9.7,0.4,-0.28,-0.51,0.24,3.19,23.1,0.13,4.06,3.15,16.5,9.59,31.1,1.9,3.67,1.65,33.6,0.88
O=C(Nc1n[nH]c2nc(-c3ccco3)c(Br)cc12)C1CC1,5.5,-2.45,4.11,3,12.9,3.32,11.5,0.93,1.36,4.38,2.92,3.12,4.6,1.47,2.02,3.44,4.35,2.64,2.71,3.14
